From the supplement of paper PMC10127200
“And” between values parts separate entries of the source, which are not always exact repeats. Identical values can stand only once. Counter-ions that a name gives are not always drawn.

What was measured:
Test in all cases: Euclidean distance of Cell Painting phenotypic profile (signed KS, 77 features) to DMSO centroid (dimensionless distance); 5 or 10 uM (library dependent); higher = stronger phenotypic change vs DMSO (phenoactivity)
Conditions in all cases: 48 h
[1] = system: 786-O
In short: (§1)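 Library compounds were applied at 10 or 5 uM, depending on the library, with 0.1% DMSO final, for 48 h to five cancer lines and a healthy fibroblast line. After staining, cells were imaged confocally at 20X across 9 fields per well, and Harmony extracted 77 features, each scored as a signed Kolmogorov-Smirnov statistic against vehicle wells on the same plate. Phenoactivity is the Euclidean distance between each profile and the median vehicle profile, with profiles first plate-position corrected, correlation-weighted and averaged over replicates at the top dose.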

[2] = system: A549
In short: as §1

[3] = system: DU145
In short: as §1

[4] = system: FB
In short: as §1

[5] = system: HEPG2
In short: as §1

[6] = system: OVCAR4
In short: as §1

| SMILES | Euclidean distance [1] | Euclidean distance [2] | Euclidean distance [3] | Euclidean distance [4] | Euclidean distance [5] | Euclidean distance [6] |
| --- | --- | --- | --- | --- | --- | --- |
| COc1ccc([C@]2(C#N)CC[C@@H](C(=O)O)CC2)cc1OC1CCCC1 [Cilomilast] | 1.31 | 0.842 | 1.35 | 1.14 | 1.3 | 1.53 |
| CC1=C(C(=O)OC2CCCCC2)C(c2ccc([N+](=O)[O-])cc2)C2=C(CC(C)(C)CC2=O)N1 (configuration not stated) | 2.98 | 3.4 | 1.52 | 2.71 | 2.03 | 2.99 |
| COc1cc2nc(N3CCN(C(=O)c4ccco4)CC3)nc(N)c2cc1OC [Prazosin HCl] | 0.833 | 0.676 | 0.97 | 0.552 | 0.382 | 0.59 |
| CC[C@H](c1ccc(O)cc1)[C@@H](CC)c1ccc(O)cc1 [Hexestrol] | 1.62 | 1.07 | 0.97 | 0.95 | 0.662 | 1.06 |
| Cn1cc(-c2ccc3nnc(C(F)(F)c4ccc5ncccc5c4)n3n2)cn1 | 0.466 | 2.03 | 0.962 | 1.2 | 0.706 | 1.08 |
| C/C=C1/[C@H](O[C@@H]2O[C@H](CO)[C@@H](O)[C@H](O)[C@H]2O)OC=C(C(=O)OC)[C@H]1CC(=O)OCCc1ccc(O)c(O)c1 [Oleuropein] | 0.802 | 0.844 | 0.63 | 0.971 | 0.64 | 1.46 |
| O=C(O)c1ccccc1 [Benzoic Acid] | 1.39 | 1.16 | 1.58 | 0.886 | 1.6 | 0.868 |
| CC1(C)CCC2=C(O1)c1ccccc1C(=O)C2=O [Beta-Lapachone] | 3.88 | 5.17 | 7.8 | 4.08 | 4.33 | 5.57 |
| CC(C)C[C@H](NC(=O)[C@H]1O[C@@H]1C(=O)O)C(=O)NCCCCN=C(N)N | 1.31 | 1.07 | 1.07 | 1.02 | 0.615 | 1.09 |
| CC(=O)CC/C=C(\C)CC/C=C(\C)CC/C=C(\C)CCC=C(C)C [Teprenone] | 1.06 | 0.693 | 0.749 | 1.12 | 1.1 | 1.23 |
| CCN(CC)CC#CCOC(=O)C(O)(c1ccccc1)C1CCCCC1 (configuration not stated) [Oxybutynin] | 0.749 | 0.615 | 1.19 | 0.788 | 1.25 | 0.913 |
| CCN1CCC[C@H]1CNC(=O)c1cc(S(N)(=O)=O)ccc1OC [Levosulpiride] | 1.03 | 0.793 | 1.14 | 0.991 | 1.73 | 1.77 |
| CO[C@@H]1[C@@H](O[C@@H]2O[C@H](C)[C@@H](O[C@H]3C[C@@](C)(O)[C@@H](OC(=O)CC(C)C)[C@H](C)O3)[C@H](N(C)C)[C@H]2O)[C@@H](CC=O)C[C@@H](C)[C@@H](O)/C=C/C=C/C[C@@H](C)OC(=O)C[C@H]1O [Kitasamycin] | 0.871 | 1.1 | 1.49 | 0.973 | 0.78 | 0.761 |
| OC[C@H]1O[C@@H](OCCc2ccc(O)cc2)[C@H](O)[C@@H](O)[C@@H]1O [Salidroside] | 1.05 | 0.737 | 0.796 | 0.815 | 0.763 | 1.5 |
| CN1CCc2cc3c(cc2C(=O)Cc2ccc4c(c2C1)OCO4)OCO3 [Protopine] | 0.844 | 1.36 | 0.606 | 0.616 | 1.3 | 1.68 |
| CN(c1ncccc1CNc1nc(Nc2ccc3c(c2)CC(=O)N3)ncc1C(F)(F)F)S(C)(=O)=O | 1.25 and 2.75 | 3.05 and 1.62 | 2.34 and 1.3 | 3.61 and 1.66 | 2.58 and 1.31 | 3.25 and 1.45 |
| CC1(C)NC(=O)N(c2ccc([N+](=O)[O-])c(C(F)(F)F)c2)C1=O [Nilutamide] | 0.81 | 0.753 | 1.03 | 0.9 | 0.474 | 0.959 |
| CC(=O)OCC1=C(C(=O)O)N2C(=O)[C@@H](NC(=O)Cc3cccs3)[C@H]2SC1 [Cephalothin] | 1.38 | 0.786 | 0.824 | 1.24 | 1.28 | 1.23 |
| O=C(CCCCCCNC(=O)c1cnc(N(c2ccccc2)c2ccccc2Cl)nc1)NO [Citarinostat (ACY-241)] | 1.92 | 2.05 | 2.16 | 3.07 | 2.52 | 1.75 |
| Nc1nc2ccc(OC(F)(F)F)cc2s1 [Riluzole] | 1.03 | 0.891 | 2.58 | 1.3 | 0.688 | 0.739 |
| O=C(CCCN1CC=C(n2c(=O)[nH]c3ccccc32)CC1)c1ccc(F)cc1 [Droperidol] | 1.34 | 0.569 | 0.766 | 0.888 | 0.689 | 0.73 |
| CCOC(=O)[C@H](CCc1ccccc1)N[C@@H](C)C(=O)N1Cc2ccccc2C[C@H]1C(=O)O [Quinapril HCl] | 1.41 | 1.16 | 0.942 | 1.09 | 0.483 | 1.04 |
| CCN(CC)CCNC(=O)c1ccc(N)cc1 [Procainamide HCl] | 0.693 | 1.02 | 0.74 | 0.787 | 0.326 | 1.07 |
| C1N2CN3CN1CN(C2)C3 [Methenamine] | 1.23 | 0.437 | 0.592 | 0.896 | 0.586 | 1.2 |

| SMILES | Euclidean distance [1] | Euclidean distance [2] | Euclidean distance [3] | Euclidean distance [4] | Euclidean distance [5] | Euclidean distance [6] |
| --- | --- | --- | --- | --- | --- | --- |
| CC(=O)Oc1cccc2c1C(=O)c1c(OC(C)=O)cc(C(=O)O)cc1C2=O [Diacerein] | 0.962 | 0.94 | 1.19 | 1.22 | 0.429 | 1.51 |
| CC(C)(C)c1cc(/C=C(\C#N)C(N)=S)cc(C(C)(C)C)c1O [Tyrphostin AG 879] | 1.54 | 1.46 | 0.926 | 0.967 | 0.81 | 1.01 |
| CC1=C(C(=O)O)N2C(=O)[C@@H](NC(=O)[C@H](N)C3=CCC=CC3)[C@H]2SC1 [Cephradine monohydrate] | 1.65 | 0.779 | 2.12 | 0.776 | 0.698 | 0.618 |
| Cc1cc(Nc2ncnc3ccc(NC4=NC(C)(C)CO4)cc23)ccc1Oc1ccn2ncnc2c1 [Irbinitinib (ARRY-380. ONT-380)] | 1.56 | 1.62 | 1.3 | 1.15 | 1.12 | 1.29 |
| Cc1cc(CC(C)CC(C)(C)C)n(O)c(=O)c1 (configuration not stated) [Piroctone Olamine] | 2.93 | 3.56 | 4.37 | 3.73 | 3.88 | 4.49 |
| CCCCCCCCCC(=O)OC1(c2ccc(Cl)cc2)CCN(CCCC(=O)c2ccc(F)cc2)CC1 [Haloperidol Decanoate] | 0.828 | 1.13 | 1.01 | 0.816 | 0.961 | 1.26 |
| CO[C@H]1CC[C@H](N2C(=O)CNc3ncc(-c4ccc(C(C)(C)O)nc4)nc32)CC1 | 3.2 | 3.38 | 2.56 | 3.76 | 2.34 | 3 |
| CO[C@@H]1[C@@H](O[C@@H]2O[C@H](C)[C@@H](O[C@H]3C[C@@](C)(O)[C@@H](O)[C@H](C)O3)[C@H](N(C)C)[C@H]2O)[C@@H](CC=O)C[C@@H](C)[C@@H](O[C@H]2CC[C@H](N(C)C)[C@@H](C)O2)/C=C/C=C/C[C@@H](C)OC(=O)C[C@H]1OC(C)=O [Acetylspiramycin (ASPM)] | 0.993 | 1.5 | 2.15 | 1.66 | 1.45 | 1.73 |
| CC(C)(O)c1ccccc1CC[C@@H](SCC1(CC(=O)O)CC1)c1cccc(/C=C/c2ccc3ccc(Cl)cc3n2)c1 [Montelukast Sodium] | 0.941 | 0.527 | 0.759 | 0.512 | 0.526 | 0.733 |
| CNC(=O)c1cnn(-c2nc(N)c3ncn([C@@H]4O[C@H](CO)[C@@H](O)[C@H]4O)c3n2)c1 [Regadenoson] | 0.517 | 0.628 | 0.867 | 1.43 | 1.32 | 0.995 |
| c1ccc(CC2=NCCN2)cc1 [Tolazoline HCl] | 0.97 | 1.05 | 0.877 | 0.718 | 0.734 | 1.42 |
| CN(C)CCc1c[nH]c2ccc(C[C@H]3COC(=O)N3)cc12 [Zolmitriptan] | 1.26 | 1.23 | 1.25 | 0.876 | 0.663 | 1.74 |
| CN(C)CCC=C1c2ccccc2C=Cc2ccccc21 [Cyclobenzaprine HCl] | 1.1 | 1.26 | 1.14 | 1.88 | 1.52 | 1.16 |
| O=C([O-])c1ccccc1O.[Na+] [Sodium salicylate] | 0.657 | 0.529 | 0.888 | 0.714 | 0.709 | 0.92 |
| CC[C@H]1OC(=O)[C@H](C)[C@@H](O[C@H]2C[C@@](C)(OC)[C@@H](O)[C@H](C)O2)[C@H](C)[C@@H](O[C@@H]2O[C@H](C)C[C@H](N(C)C)[C@H]2O)[C@](C)(O)C[C@@H](C)C(=O)[C@H](C)[C@@H](O)[C@]1(C)O [Erythromycin thiocyanate] | 1.01 | 1.44 | 0.991 | 1.53 | 0.812 | 1.95 |
| CC[N+](CC)(CC)CCOc1cccc(OCC[N+](CC)(CC)CC)c1OCC[N+](CC)(CC)CC [Gallamine Triethiodide] | 0.82 | 0.878 | 1.08 | 1.22 | 1.06 | 1.04 |
| CCCC(=O)Nc1cccc(NC(=O)c2ccccc2Br)c1 | 1.43 | 1.02 | 1.04 | 1.14 | 1.27 | 0.946 |
| COc1cc(Cc2cnc(N)nc2N)cc(OC)c1OC [Trimethoprim] | 1.42 | 0.849 | 0.917 | 1.39 | 0.86 | 1.12 |
| O=C(O)CCc1nc(-c2ccccc2)c(-c2ccccc2)o1 [Oxaprozin] | 1.01 | 0.794 | 0.541 | 0.987 | 1.16 | 1.28 |
| Cc1cnc(Nc2ccc(OCCN3CCCC3)cc2)nc1Nc1cccc(S(=O)(=O)NC(C)(C)C)c1 | 4.21 | 4.4 | 2.95 | 4.43 | 2.96 | 3.56 |
| O=C(Nc1ccccc1)Nc1ccc(-c2ccc(C(=O)[C@@H]3CCC[C@H]3C(=O)O)cc2)cc1 | 0.735 | 0.898 | 0.804 | 1.29 | 1.92 | 0.814 |
| COc1ccc(NS(=O)(=O)c2sc3ccc(Cl)cc3c2C)cc1N1CCNCC1 | 2.31 | 1.39 | 1.12 | 1.13 | 1.35 | 1.29 |
| CO[C@H]1C[C@@H]2CC[C@@H](C)[C@@](O)(O2)C(=O)C(=O)N2CCCC[C@H]2C(=O)O[C@H]([C@H](C)C[C@@H]2CC[C@@H](OP(C)(C)=O)[C@H](OC)C2)CC(=O)[C@H](C)/C=C(\C)[C@@H](O)[C@@H](OC)C(=O)[C@H](C)C[C@H](C)/C=C/C=C/C=C/1C [Ridaforolimus (Deforolimus. MK-8669)] | 2.74 | 1.98 | 1.3 | 2.88 | 1.37 | 2.04 |
